According to PubChem BioAssay AID652175 (National Center for Advancing Translational Sciences (NCATS), 2013):
Where “and” joins values, the source holds several entries; their conditions need not be identical. Equal values may be shown once. Results filed as inconclusive are left out. Calls of active or inactive are those of the source. Calls come from the whole dose curve; as a rule, active = well fitted inhibition curve with a large enough effect; inconclusive = small, poorly fitted or top-dose-only effect; inactive = no such curve, though single readings can be large or run the other way.

Experiment: qHTS Assay for Lipid Storage Modulators: S3 Assay against Probe and Analogs
Conditions: Drosophila S3 cells, BODIPY lipid droplet fluorescence, 18-24 h, oleic acid added to induce droplets; series mostly up to 46.1 µM
Procedure, shortened: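 Drosophila S3 cells, 5,000/well, dosed with compounds (0.46% DMSO final) and oleic acid to induce lipid droplets, 18-24 h at 25 °C. BODIPY 493/503 and Cell Tracker Red read by laser-scanning cytometry; % activity relative to 20 uM Triacsin C.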

Row | Structure (SMILES) | Potency
1 | CCOC(=O)C1CCN(C(=O)CNC(=O)Nc2ccccc2Cl)CC1 | inactive
2 | CCOc1ccc(CCNC(=O)c2cc3ccccc3n2Cc2ccc(Cl)c(F)c2)cc1OCC | 5.9 nM (active)
3 | Cc1ccc(NC(=O)c2ccc(CN3CCN(C)CC3)cc2)cc1Nc1nc(-c2cccnc2)cs1 | inactive
4 | O=C(NC1CCCc2c1cnn2-c1ccc(F)cc1F)c1ccc(C2(C(F)(F)F)N=N2)cc1 (centres undefined) | 7430 nM (active)
5 | COc1ccc(-n2ncc3c2CCCC3NC(=O)c2ccccn2)cc1 (centres undefined) | 1.3 nM (active)
6 | CCOc1ccc(CCNC(=O)c2cc3sccc3n2Cc2ccccc2)cc1OCC | 4.2 nM (active)
7 | CCOc1ccc(CCN(C)C(=O)c2cc3sccc3n2Cc2ccccc2)cc1OCC | 469 nM (active)
8 | CCOc1ccc(CCNC(=O)c2ccc3[nH]ccc3c2)cc1OCC | inactive
9 | CCOC(=O)C1CCN(C(=O)C(C)(C)NC(=O)Nc2ccc(Cl)cc2Cl)CC1 | 1480 nM (active)
10 | O=C(NC1CCCc2c1cnn2-c1ccc(F)cc1F)c1ccccn1 (centres undefined) | 23.5 nM (active) and 4.7 nM (active)
11 | CCOC(=O)C1CCN(C(=O)C(C)(C)NC(=O)Nc2ccc3sccc3c2)CC1 | inactive
12 | O=C(NCCc1ccc(O)c(O)c1)c1cc2sccc2n1Cc1ccccc1 | inactive
13 | O=C(NC1CCCc2c1cnn2-c1ccc(F)cc1F)c1ccncc1 (centres undefined) | inactive
14 | O=C(NC1CCCc2c1cnn2-c1ccc(F)cc1F)C1CCCCC1 (centres undefined) | inactive
15 | CCOc1ccc(CCNC(=O)c2cc3ccccc3n2Cc2cc(C)cc(C)n2)cc1OCC | 16.6 nM (active)
16 | Cn1c(=O)n(-c2ccc(C(C)(C)C#N)cc2)c2c3cc(-c4cnc5ccccc5c4)ccc3ncc21 | 1180 nM (active)
17 | CCOc1ccc(CCNC(=O)c2cccs2)cc1OCC | inactive
18 | CCOc1ccc(CCNC(=O)c2cc3ccccc3o2)cc1OCC | inactive
19 | CCOc1ccc(CCNC(C)=O)cc1OCC | inactive
20 | O=C(NC1CCCc2c1cnn2-c1cccc(O)c1)c1ccccn1 (centres undefined) | 41.8 nM (active)
21 | O=C(NC1CCCc2c1cnn2-c1ccc(F)cc1F)c1cccs1 (centres undefined) | 14.8 nM (active)
22 | O=C(Nc1cccc2nn(-c3ccc(F)cc3)cc12)c1ccccn1 | inactive
23 | CCOC(=O)C1CCN(C(=O)C(C)(C)NC(=O)Nc2ccc(N)cc2)CC1 | inactive
24 | CCOc1cc(F)c(CCNC(=O)c2cc3sccc3n2Cc2ccccc2)cc1OCC | 3.3 nM (active)
25 | O=C(NC1CCCc2c1cnn2-c1ccc(F)cc1F)c1ccc(C(=O)c2ccccc2)cc1 (centres undefined) | inactive
26 | O=C(NCCc1ccc(OCC(F)(F)F)c(OCC(F)(F)F)c1)c1cc2sccc2n1Cc1ccccc1 | 1320 nM (active)
27 | O=C(NC1CCCc2c1cnn2CCO)c1ccccn1 (centres undefined) | inactive
28 | O=C(NC1CCCc2c1cnn2-c1ccc(F)cc1F)c1ccsc1 (centres undefined) | 11.8 nM (active)
29 | CCOC(=O)C1CCN(C(=O)C2(NC(=O)Nc3ccccc3Cl)CCCCC2)CC1 | 166 nM (active)
